IL1B secr inh: inflammasome signaling inhibition, IL-1 beta readout. THP-1 LPS/ATP IL-1B secretion, AlphaLISA, 16 h; hits give low values. activity change, % at 57.5 µM. 360,000 compounds, 4.7% hits. AID 743279; in the data active means activity change below about -50%; inconclusive means mostly about -30% to -49%
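Secreted IL-1B measured by AlphaLISA bead assay after 16 h compound exposure of THP-1 cells; compounds (final up to 57.5 uM) added 1 h before LPS (250 ng/mL) and ATP (1.25 mM) stimulation; lower signal means less secretion.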
HT1080NT lethal: kills 2HG-producing HT-1080-NT fibrosarcoma cells. HT-1080-NT fibrosarcoma viability, CellTiter-Glo ATP luminescence, 48 h. Potency, µM (doses to about 46.1 µM), usual class: cytotoxic. 360,000 compounds, 1.6% hits;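 further: NT is the 2HG producing partner of a matched IDH1 knockdown line; nearly all actives have a fitted effect of over 55% in size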
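Viability of the 2HG-overproducing fibrosarcoma line after 48 hours of compound exposure at 37 degrees C was determined by luminescence with CellTiter-Glo, and concentration-effect curves were then fitted and categorized.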
HT1080 IDH1KD tx: toxicity to HT-1080 IDH1 knockdown cells (counter line); HT-1080 IDH1 knockdown viability, ATP luminescence, 48 h; Potency, µM (highest dose often 46.1 µM), usual class: cytotoxic; 360,000 compounds, 2% hits
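Using the IDH1-knockdown HT-1080 line run in the same batch and compound series as the NT line, viability after 48 h at 37 °C was determined by CellTiter-Glo luminescence and expressed as % activity.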
TDP1 cell noCPT: qHTS for Inhibitors of human tyrosyl-DNA phosphodiesterase 1 (TDP1): qHTS in cells in absence of CPT; DT40 Tdp1-/- hTDP1 cells, no CPT, ATP luminescence, 48 h; Potency, µM (titrated, usually from 46.2 µM), actives largely listed as inhibitors; 420,000 compounds, 15% hits; AID 686978, 2013; further: nearly all actives have a fitted effect of over 55% in size
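DT40 Tdp1-/-;hTDP1 cells, no CPT (DMSO vehicle only), 400 cells/well; compounds pin-transferred; ≥48 hr, 37 °C; CellTiter-Glo 30 min RT dark, luminescence read.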
ELG1 repair inh: blocks ELG1-dependent DNA repair in HEK293T cells; HEK293T ELG1-luciferase reporter, luminescence, 16 h; DNA damage induced by 5-fluorouridine; Potency, µM (series often up to 46.1 µM), most hits filed as inhibitors; 330,000 compounds, 2.3% hits; AID 504467; further: nearly all actives have a fitted effect of over 55% in size
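In this reporter screen, reduction of luminescence relative to DMSO vehicle indicated activity. Compounds and 5-fluorouridine were added together to 2,000 cells per well, incubated for 16 hr at 37 °C, then developed with ONE-Glo.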
TDP1 cell CPT: DT40-hTDP1 cell growth loss with CPT. chicken DT40 Tdp1-/-;hTDP1 cells + 20 nM CPT, ATP luminescence, 48 h. Potency, µM (doses to about 46.2 µM), hits mostly inhibitors. 420,000 compounds, 12% hits; further: nearly all actives have a fitted effect of over 55% in size
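Chicken DT40 Tdp1-/- cells complemented with human TDP1, 400 cells/well, exposed to compounds plus 20 nM camptothecin for at least 48 h at 37 C; viability read as ATP content by CellTiter-Glo luminescence.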
Hits are given with their value; . = inactive; ? = inconclusive; / = no result given. Most compounds without a hit are left out; they make up all but 19% or so of the library. Unless noted, the call rests on the fitted dose curve; in most records, active means well fitted curve in the direction sought with a large enough effect; inconclusive means small, poorly fitted or top-dose-only effect, or another doubt; inactive means no such curve, though single readings can be large; an effect the other way counts as inactive or inconclusive.

SMILES	IL1B secr inh	HT1080NT lethal	HT1080 IDH1KD tx	TDP1 cell noCPT	ELG1 repair inh	TDP1 cell CPT
Cc1cc(O)cc(C)c1NS(=O)(=O)c1ccc2ccccc2c1	.	.	.	25.9µM	.	?
CCc1nc(NCc2ccccn2)c2oc3ccccc3c2n1	-68	.	.	15µM	18µM	15µM
CCc1c(C)c2ccc(OCC(=O)N(C)C)c(C)c2oc1=O	.	.	.	?	?	.
S=C(NCCCc1ccccc1)Nc1ccc(Cl)cc1	?	?	?	?	.	?
C=CCN(C)CCCCCCOc1ccc(C(=O)c2ccc(Br)cc2)c(F)c1	/	/	/	5µM	/	5µM
CCCn1cc(S(=O)(=O)c2ccc(CC)cc2)c(=O)c2cc(F)c(N(CC)CC)cc21	/	/	/	9.2µM	/	8.2µM
C[C@H](NC(=O)c1nc[nH]c1C(=O)N(C)CCO)c1ccccc1	.	.	.	.	/	.
CC(C)C(C)(C#N)NC(=O)CSc1ncnc2sc(-c3ccccc3)cc12 (stereo not given)	.	13µM	.	?	?	?
O=C1NC2(CCCCCC2)C(=O)N1Cc1cccc(Cl)c1	.	.	.	.	.	.
OB(O)c1cc2ccccc2s1	/	/	/	?	/	.
CCOc1ccccc1CNCCSc1nnnn1C	/	/	/	.	/	.
O=C(Nc1nc2ccccc2[nH]1)c1ccccc1F	.	4.61µM	5.8µM	11.6µM	?	?
Cc1ccc(NC(=S)NNC(=S)NNc2ccccc2)cc1C	.	.	.	23µM	/	.
COc1ccc(/C=C2/C=Cc3ccccc32)cc1	/	/	/	?	/	.
COc1ccccc1CNC(=O)c1cc(C)nn1-c1ccccc1	.	.	.	.	.	.
COc1cccc2sc(N3CCN(C(=O)c4cccs4)CC3)nc12	.	.	.	.	?	?
CC(NC(=O)C1CC1)c1nnc2n1CCN(Cc1cccc(F)c1F)CC2 (stereo not given)	/	/	/	.	/	.
CC(C)(C)NC(=O)COC(=O)CNC(=O)C1CCCCC1	/	/	/	.	/	.
Cc1ccccc1-c1nc(CN2CCC(C(=O)NCCc3ccccc3)CC2)c(C)o1	/	/	/	21µM	/	15µM
CC(Sc1nnc(C(C)Oc2ccccc2F)o1)C(=O)NCc1ccc2c(c1)OCO2 (stereo not given)	.	.	.	.	?	.
Cc1ccc(S(=O)(=O)Nc2ccccc2C(=O)Nc2nc(-c3ccc(F)cc3)cs2)cc1	.	?	?	2.6µM	?	3.3µM
CCc1nc2c(OCC(=O)C(C)(C)C)cccn2c1N(C)C(=O)c1ccco1	.	.	?	.	/	.
Cc1cccc(-n2cc(C(=O)O)c(=O)cc2C)c1	.	.	.	.	.	.
O=C(Cc1c[nH]c2ccccc12)N/N=C/c1ccccc1O	.	.	.	?	?	16µM
Cc1cccc(Cn2nnc3c(=O)[nH]c(C4CCCN(C(=O)c5ccccc5Cl)C4)nc32)c1 (stereo not given)	/	/	/	?	/	26µM
c1ccc2c(c1)nnn2Cn1nnc2ccccc21	.	.	.	.	/	.
O=Cc1cc(N=Nc2cccc(C(=O)O)c2)ccc1O	.	?	15µM	?	.	.
CN(C)c1ncc2nc(-c3ccccc3)c(=O)n(CCc3ccccc3)c2n1	/	/	/	.	/	.
